Assay results reported in PubChem BioAssay (NCI).
Compounds without any hit were thinned out: in the full panel of roughly 83,000, 20% have a hit.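 96-well plates, one dose, 48 hours. Percent growth reported; active if below 10.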 A number with no mark means an inactive call. Calls of active or inactive are those of the source.

Key:
Test in all cases: NCI-60 one-dose screen, 48 h (100 = growth as untreated, 0 = no growth, -100 = all killed)
Conditions in all cases: 10 µM unless noted
SN12C renal = test system: SN12C renal
UO-31 renal = test system: UO-31 renal
TK-10 renal = test system: TK-10 renal
ACHN renal = test system: ACHN renal
CAKI-1 renal = test system: CAKI-1 renal
CCRF-CEM leukemia = test system: CCRF-CEM leukemia
MOLT-4 leukemia = test system: MOLT-4 leukemia
SR leukemia = test system: SR leukemia
A498 renal = test system: A498 renal

`COc1ccc(/C=C2\NC(=O)NC2=O)cc1O` gave a growth (SN12C renal) of 99.7%, a growth (UO-31 renal) of 106% and a growth (TK-10 renal) of 109%. For the same molecule, the growth (ACHN renal) was 105%, the growth (CAKI-1 renal) was 85.6% and the growth (CCRF-CEM leukemia) was 97.6%. It also gave a growth (MOLT-4 leukemia) of 99.5% and a growth (SR leukemia) of 102%.
In the case of `COc1ccc(-c2nc(-c3ccccc3)c(-c3ccccc3)[nH]2)cc1OC1CCCCC1`, the growth (SN12C renal) was 81.6%, the growth (UO-31 renal) was 59.3% and the growth (TK-10 renal) was 115%. It also gave a growth (ACHN renal) of 68.9%, a growth (CAKI-1 renal) of 71.7% and a growth (A498 renal) of 68.2%. For the same molecule, the growth (MOLT-4 leukemia) was 79.4%.
`O=c1cc(NC2CCN(CCCc3ccccc3)CC2)c2cc(Cl)ccc2o1` was tested, and the growth (SN12C renal) was 6.09% (active), the growth (UO-31 renal) was -10.4% (active) and the growth (TK-10 renal) was -13.9% (active). The growth (ACHN renal) was 10.3%, the growth (CAKI-1 renal) was -10.6% (active) and the growth (CCRF-CEM leukemia) was 3.59% (active). For the same molecule, the growth (MOLT-4 leukemia) was 1.27% (active) and the growth (SR leukemia) was -11.4% (active).
`O=[N+]([O-])c1cc2c(ccc3occc32)o1` was tested, and the growth (SN12C renal) was 32.4%, the growth (UO-31 renal) was 23.4% and the growth (TK-10 renal) was 35.7%. The growth (ACHN renal) was 4.13% (active), the growth (CAKI-1 renal) was -19.7% (active) and the growth (CCRF-CEM leukemia) was 9.79% (active). The growth (MOLT-4 leukemia) was 17.1% and the growth (SR leukemia) was 10.9%.
`CC1CCCCN1CCCNC(=O)c1ccc2c(c1)sc1nc(-c3ccc(F)cc3)cn12` (configuration not stated) showed a growth (SN12C renal) of 99.6%, a growth (UO-31 renal) of 77% and a growth (TK-10 renal) of 90.4%. For the same molecule, the growth (ACHN renal) was 101%, the growth (CAKI-1 renal) was 97.4% and the growth (CCRF-CEM leukemia) was 82.8%. The growth (MOLT-4 leukemia) was 85.7% and the growth (SR leukemia) was 78.1%.
In the case of `Cc1ccc(S(=O)c2ccc([N+](=O)[O-])c3nonc23)cc1` (configuration not stated), the growth (SN12C renal) was 126%, the growth (UO-31 renal) was 97.9% and the growth (TK-10 renal) was 72.3%. For the same molecule, the growth (ACHN renal) was 72.4%, the growth (CAKI-1 renal) was 90.5% and the growth (A498 renal) was 84.3%. The growth (MOLT-4 leukemia) was -3.44% (active) and the growth (SR leukemia) was -8.16% (active).
